Screening data: PubChem BioAssay, National Center for Advancing Translational Sciences (NCATS)
Shown are actives, neighbours in structure and some others; about 19% of the full set was active somewhere.
HT1080-NT tox: kills 2HG-producing HT-1080-NT fibrosarcoma cells. hit rate 1.6% among 360,000. Potency, µM (titrated, usually from 46.1 µM), for inactives: top-dose activity, negative = less viability, actives largely listed as cytotoxic. AID 686970. HT-1080-NT fibrosarcoma viability, CellTiter-Glo ATP luminescence, 48 h;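 further: NT is the 2HG producing partner of a matched IDH1 knockdown line; potency means the concentration at half of the fitted maximal effect; 0% = DMSO-treated cells and -100% = media-only wells without cells; nearly all actives have a fitted effect of over 55% in size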
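Viability of the 2HG-overproducing fibrosarcoma line after 48 hours of compound exposure at 37 degrees C was determined by luminescence with CellTiter-Glo, and concentration-effect curves were then fitted and categorized.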
DT40 TDP1 CPT: DT40-hTDP1 cell growth loss with CPT; chicken DT40 Tdp1-/-;hTDP1 cells + 20 nM CPT, ATP luminescence, 48 h; Potency, µM (highest dose often 46.2 µM), inactives show top-dose activity change, negative = growth inhibition, actives largely listed as inhibitors; hit rate 12% among 420,000; AID 686979; further: potency means the concentration at half of the fitted maximal effect; nearly all actives have a fitted effect of over 55% in size
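Chicken DT40 Tdp1-/- cells complemented with human TDP1, 400 cells/well, exposed to compounds plus 20 nM camptothecin for at least 48 h at 37 C; viability read as ATP content by CellTiter-Glo luminescence.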
DT40 TDP1 no CPT: qHTS for Inhibitors of human tyrosyl-DNA phosphodiesterase 1 (TDP1): qHTS in cells in absence of CPT; DT40 Tdp1-/- hTDP1 cells, no CPT, ATP luminescence, 48 h; Potency, µM (doses to about 46.2 µM), inactives show at the top dose activity change, negative = growth inhibition, hits mostly inhibitors; hit rate 15% among 420,000; further: potency means the concentration at half of the fitted maximal effect; nearly all actives have a fitted effect of over 55% in size
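Cells were dispensed at 400 per well, compounds added by pin tool, plates incubated ≥48 hr at 37 °C, then CellTiter-Glo added for 30 min at room temperature before luminescence reading. Line: DT40 Tdp1-/- complemented with hTDP1; camptothecin omitted.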
HT1080 IDH1KD tx: toxicity to HT-1080 IDH1 knockdown cells (counter line); HT-1080 IDH1 knockdown viability, ATP luminescence, 48 h; Potency, µM (doses to about 46.1 µM), without a hit: at the top dose activity, negative = toxicity, actives largely listed as cytotoxic; hit rate 2% among 360,000;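 further: potency means the concentration at half of the fitted maximal effect; 0% = DMSO wells and -100% = cell-free medium wells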
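Cytotoxicity counter-line: IDH1KD HT-1080, 48 h, CellTiter-Glo. Curves classed by r2, magnitude and activity.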
IL-1B inflam inh: inhibitors of inflammasome signaling (IL-1 beta secretion); hit rate 4.7% among 360,000; THP-1 LPS/ATP IL-1B secretion, AlphaLISA, 16 h; hits give low values; activity change, % at 57.5 µM; in the data active means activity change below about -50%; inconclusive means mostly about -30% to -49%
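THP-1 cells pretreated 1 hr with compounds (up to 57.5 uM final), then stimulated with LPS (250 ng/mL final) plus ATP (1.25 mM final); secreted IL-1B measured by AlphaLISA after 16 hr, decreased signal indicating inhibition.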
Numbers without * were called inactive; ? = inconclusive; nt = no result given; ! = not confirmed by another sample; [ ] = dose if it differs, or a comment. Unless noted, the call rests on the fitted dose curve; in most records, active means well fitted curve in the direction sought with a large enough effect; inconclusive means small, poorly fitted or top-dose-only effect, or another doubt; inactive means no such curve, though single readings can be large; an effect the other way counts as inactive or inconclusive. Unless noted, on the % scale 0 is the no-effect control and ±100 the full control effect.

SMILES	HT1080-NT tox	DT40 TDP1 CPT	DT40 TDP1 no CPT	HT1080 IDH1KD tx	IL-1B inflam inh
CC1=C(CC(=O)O)c2cc(F)ccc2/C1=C\c1ccc(S(C)=O)cc1 (configuration not stated)	10%	12µM*!	?	-2%	13
Cc1ccc(NC(=O)C(=O)NCc2ccc(/C=C(/C#N)C(=O)NCc3cccnc3)o2)cc1C	10%	?	16µM*	1%	0
COc1cccc(CNC(=O)CCCSc2ccccc2)c1	6%	1%	-3%	5%	-11
CCOC(=O)C1(C)CCCN1C(=O)c1ccc(OC)cc1 (configuration not stated)	9%	0%	-9%	11%	0
Cc1cc(OCC(=O)Nc2ccccc2N2CCOCC2)c(C(C)C)cc1Cl	-4%	16µM*	15µM*	-22%	-12
Cc1ccc(NC(=O)c2cc(-c3ccccc3)n[nH]2)cc1	1%	-12%	15%	2%	-75*
CN(C)c1ccc(CNC(=O)C2(C)Cc3c(-c4cccc(C(N)=O)c4)ccnc3O2)cc1 (configuration not stated)	?	15µM*	?	?	64
COc1ccc(NC(=O)c2csc3c2CCCC3)cc1	-2%	-21%	-23%	?	-5
COc1cccc(CNc2ccc3c(c2)CCC3)c1	5%	-11%	-14%	-1%	17
COc1cc(O)c2c(=O)c(O)c(-c3ccc(O)c(O)c3)oc2c1	nt	1%	-8%	nt	nt
CSc1nc(N)nc2c1ncn2CC(=O)NCc1ccc2c(c1)OCO2	-2%	16µM*	8.2µM*	1%	30
CCCC(C(=O)Nc1ccc(S(=O)(=O)N2CCCC2)cc1)c1ccccc1 (configuration not stated)	-18%	21µM*	?	-18%	-23
CC(=O)c1cn(CC(=O)Nc2ccccc2C)c2ccccc12	-21%	8.2µM*	6.5µM*	-21%	14
COc1ccc(OC)c(C=NN=Cc2cc(OC)ccc2OC)c1	9%	4%	?	-4%	5
CSc1nc(N)nc2c1ncn2CC(=O)N1CCN(Cc2c(C)cc(C)cc2C)CC1	?	1.8µM*	0.82µM*	?	37
COc1ccc(NC(=O)c2cnn(-c3ccc(C)cc3)c2-n2cccc2)cc1Cl	nt	-23%	?	nt	nt
Cc1nc2c(-c3ccccc3)c(C)nn2c(C)c1CCC(=O)NCc1ccco1	0%	?	?	-12%	-9
COCCNC(=O)C1CCN(Cc2cc3ccccc3n2Cc2ccc(C)cc2)CC1	nt	16µM*	21µM*	nt	nt
O=C(Cn1cnc([N+](=O)[O-])n1)NC1CC1	3%	-9%	8%	6%	25
O=C1NC[C@@H](CCCCN2C[C@H](Cc3ccccc3)N(CCC3CCCCC3)C(=O)C2=O)N(Cc2ccccc2)C1=O	?	?	?	21µM*	?
CCCOc1ccc(/C=N/NC(=O)CN(c2ccc(OCC)cc2)S(C)(=O)=O)cc1	-9%	-5%	-15%	0%	-29
CC1(c2nnc(Cc3ccccc3)o2)CC(c2ccc([N+](=O)[O-])cc2)=NO1 (configuration not stated)	-1%	-43%	?	0%	-4
CC(C)(C)c1ccc(-n2ncc3c2CCCC3NC(=O)c2cnccn2)cc1 (configuration not stated)	-20%	?	9.2µM*	-5%	-82*
COc1ccc(NC(=O)Cn2cc(S(=O)(=O)N3CCC(C)CC3)c3ccccc3c2=O)cc1Cl	nt	?	-9%	nt	nt
C=CCOn1c(=O)c(=O)n(OCc2ccccc2)c2ccccc21	10%	-13%	-11%	4%	-13
SMILES	HT1080-NT tox	DT40 TDP1 CPT	DT40 TDP1 no CPT	HT1080 IDH1KD tx	IL-1B inflam inh
CCN(CC)S(=O)(=O)c1cc(NC(=O)c2ccc3c(c2)NC(=O)C(C)S3)ccc1C (configuration not stated)	-10%	21µM*	21µM*	-21%	-58*
Cc1ccc(S(=O)(=O)N2CC3(O)CN(C(=O)OC(C)C)N(C(=O)OC(C)C)CC3(OC(=O)NCc3ccccc3)C2)cc1 (configuration not stated)	-5%	?	21µM*	-6%	-24
Cc1ccc(S(=O)(=O)c2ncccc2[N+](=O)[O-])cc1	9.2µM*	1.2µM*	0.65µM*	23µM*	-102*
O=C(NCc1ccccn1)c1ccccc1OCc1ccc(Cl)cc1Cl	0%[9.24 µM]	?	?	-3%	-3
CO[C@H]1C[C@H](O[C@H]2[C@H](C)[C@@H](O[C@@H]3O[C@H](C)C[C@H](N(C)C)[C@H]3O)[C@@H](C)C[C@]3(CO3)C(=O)[C@H](C)[C@@H](O)[C@@H](C)[C@@H](C)OC(=O)[C@@H]2C)O[C@@H](C)[C@@H]1O	nt	-23%[21.1 µM]	4%[21.1 µM]	nt	nt
O=C(CCO)c1ccc(O)cc1	-2%	3%	0%	1%	3
COc1cc(/C=C/[N+](=O)[O-])ccc1OC(=O)/C=C/c1ccc(F)cc1	13%	3.3µM*	2.3µM*	0%	?
Cc1ccc(C)c2[nH]c(=O)c(CN(Cc3ccco3)C(=O)Nc3ccccc3)cc12	-14%	?	?	-26%	-23
Cc1ccccc1-c1cc(NCc2cccnc2)ncn1	nt	-6%	10%	nt	nt
O=C1N[C@@H](Cc2ccccc2)COC(=O)[C@H](Cc2ccc(F)cc2)C/C=C\C[C@@H]1CC(=O)N(CCO)Cc1ccccc1	-14%	?	?	-20%	?
Cc1cc(F)ccc1S(=O)(=O)N1CCCOC1CNC(=O)C(=O)NCc1ccc2c(c1)OCO2 (configuration not stated)	3%	-21%	-3%	-1%	6
CCN(CC)S(=O)(=O)c1ccc(NC(=O)CNC2CCCCC2)cc1	-3%	?	-28%	-1%	-8
Cc1ccc(CNC(=O)c2ccc(S(=O)(=O)Nc3c(C)n(C)n(-c4ccccc4)c3=O)cc2)cc1	6%	?	21µM*	0%	7
Nc1cccc[n+]1C(c1ccnc2ccccc12)[n+]1ccccc1N	nt	1.1µM*	1µM*	nt	nt
COc1ccccc1CNC(=O)Nc1nc(C(N)CCc2ccccc2)cs1 (configuration not stated)	?	18µM*	18µM*	18µM*	?
COc1cccc(-c2cnc3c(NC=O)cc(-c4ccncc4)cn23)c1	-19%	18µM*	4.6µM*	-19%	68
COc1ccc(CCNC(=O)Cn2cc(S(=O)(=O)Cc3ccc(F)cc3)c3ccccc32)cc1OC	nt	?	21µM*	nt	nt
COc1ccc(Cn2ccc3nc(C)c(C(=O)N4CCN(c5ccccc5OC)CC4)cc3c2=O)cc1	nt	?	23µM*	nt	nt
CC(C)(C)n1nc2c(c1NC(=O)c1ccc(Cl)c([N+](=O)[O-])c1)CS(=O)(=O)C2	?	-26%	1%	?	-98*
